The nature of this assay: HSE-luciferase reporter activators – cell-based (AID 1611). The note with it: human cells, HSE-luciferase heat shock reporter; stronger effect = higher value.
For the compound `CN1C2CC[C@H]1CC(OC(=O)C(O)c1ccccc1)C2` (stereo not given in full), the fold change was 1.12.
Then `CCN(CC)CCOc1ccc2c(c1)C(=O)c1cc(OCCN(CC)CC)ccc1-2`, with 0.93; and `CC(C)CC(NC(=O)CCN)C(=O)O` (stereo not given), with 1.04; and `CC(C)NCC(O)COc1cccc2ccccc12` (stereo not given), with 0.95.
Then `CC(C)=CCC/C(C)=C/CO`, with 3.1.
As for `CC(=O)OCC1=C(C(=O)O)N2C(=O)[C@@H](NC(=O)Cc3cccs3)[C@H]2SC1`, the fold change came out at 1.09.
With `COCCc1ccc(OCC(O)CNC(C)C)cc1` (stereo not given) the figure was 0.6; with `O=C(C1CCCCC1)N1CC(=O)N2CCc3ccccc3C2C1` (stereo not given), 1.17; with `CCC(=O)O[C@H]1[C@H](O[C@@H]2[C@@H](C)[C@H](O[C@H]3C[C@@](C)(OC)[C@@H](O)[C@H](C)O3)[C@@H](C)C(=O)O[C@H](CC)[C@@](C)(O)[C@H](O)[C@@H](C)C(=O)[C@H](C)C[C@@]2(C)O)O[C@H](C)C[C@@H]1N(C)C`, 1.55.
With `CC1=CC(=O)c2ccccc2C1=O` the figure was 0.86; with `COc1ccc2c(c1)c(CC(=O)O)c(C)n2C(=O)c1ccc(Cl)cc1`, 0.9; with `CC(C)NCC(O)COc1ccc(CC(N)=O)cc1` (stereo not given), 0.76.
As for `CC[C@]12CCCN3CCc4c(n(c5ccccc45)[C@](O)(C(=O)OC)C1)[C@@H]32`, the fold change came out at 1.14.
With `O=C1c2ccccc2C(=O)C1c1ccccc1` the figure was 331; with `NC[C@H]1O[C@H](O[C@H]2[C@H](O)[C@@H](O[C@H]3O[C@H](CO)[C@@H](O)[C@H](N)[C@H]3O)[C@H](N)C[C@@H]2N)[C@H](O)[C@@H](O)[C@@H]1O`, 1.87.
With `O=C(O)c1cccnc1Nc1cccc(C(F)(F)F)c1` the figure was 1.08; with `COC1=C2C[C@@H](C)C[C@H](OC)[C@H](O)[C@@H](C)/C=C(\C)[C@@H](OC(N)=O)[C@H](OC)/C=C\C=C(/C)C(=O)NC(=CC1=O)C2=O`, 1.05.
With `CC1CCc2cc(F)cc3c(=O)c(C(=O)O)cn1c23` (stereo not given) the figure was 1.07; with `CC(=C(CCOP(=O)(O)O)SC(=O)c1ccccc1)N(C=O)Cc1cnc(C)nc1N`, 0.96.
Consider `CNCCC=C1c2ccccc2CCc2ccccc21`, for which the fold change was determined as 1.45.
For `CC[C@H]1CN2CCc3cc(OC)c(OC)cc3C2C[C@@H]1CC1NCCc2cc(OC)c(OC)cc21` (stereo not given in full), the fold change was 0.89.
Then `CC(C)(Oc1ccc(CCNC(=O)c2ccc(Cl)cc2)cc1)C(=O)O`, with 1.4; and `COC(=O)[C@H]1[C@H]2C[C@@H]3c4[nH]c5cc(OC)ccc5c4CCN3C[C@H]2C[C@@H](OC(=O)c2cc(OC)c(OC)c(OC)c2)[C@@H]1OC`, with 0.6; and `NCCCCC(N)C(=O)NC(Cc1ccc(O)cc1)C(=O)NC(CCCCN)C(=O)O` (stereo not given), with 0.95.
Turning to `CC1(C)S[C@@H]2C(N3C(=O)[C@@H](c4ccccc4)NC3(C)C)C(=O)N2[C@H]1C(=O)O` (stereo not given in full), the fold change amounted to 1.12.
Then `O=C(CCCN1CC=C(n2c(=O)[nH]c3ccccc32)CC1)c1ccc(F)cc1`, with 0.88; and `Nc1ncn([C@@H]2O[C@H](CO)[C@@H](O)[C@H]2O)c(=O)n1`, with 1.3.
With `Cn1c(=O)c2c(ncn2CCO)n(C)c1=O` the figure was 0.58; with `CC(=O)OCC(=O)[C@H]1CCC2C3CCC4=CC(=O)CC[C@]4(C)C3CC[C@@]21C` (stereo not given in full), 1.05; with `COc1ccc(C2Sc3ccccc3N(CCN(C)C)C(=O)C2OC(C)=O)cc1` (stereo not given), 0.53.
On to `CO/N=C(\C(=O)NC1C(=O)N2C(C(=O)O)=C(CSc3nc(=O)c(O)nn3C)CS[C@H]12)c1csc(N)n1` (stereo not given in full), for which the fold change came to 0.94.
Then `CN(C)CC/C=C1\c2ccccc2Sc2ccc(Cl)cc21`, with 1.34.
With `COc1ccc(CN(CCN(C)C)c2ccccn2)cc1`, the fold change was found to be 1.01.
Then `COc1ccc(C(=O)c2ccccc2)c(O)c1`, with 0.92; and `CN1CCC[C@@H]1CCO[C@](C)(c1ccccc1)c1ccc(Cl)cc1`, with 0.87; and `CC(=O)NS(=O)(=O)c1ccc(N)cc1`, with 0.98.
With `CC1(C)O[C@@H]2CC3C4C[C@H](F)C5=CC(=O)C=CC5(C)C4C(O)CC3(C)[C@]2(C(=O)CO)O1` (stereo not given in full) the figure was 1.4; with `CC(C[N+](C)(C)C)OC(N)=O` (stereo not given), 0.9.
As to `CCCC(CCC)C(=O)O`, the fold change came to 0.91.
Then `CCN(CC)CCOC(=O)C(c1ccccc1)C1CCCCC1` (stereo not given), with 1.12.
